This is part of a sample that, as a whole, favours compounds with a hit. Of some 83,000 tested, about 20% had one in any assay.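 Each cell line was grown in a 96-well plate and treated with one concentration of compound for 48 hours. Values below 10 were considered active.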 Unmarked numbers belong to inactive results. Active and inactive are the calls of the source.
Columns and labels:
Experiment in all cases: NCI-60 one-dose screen, 48 h (100 = growth as untreated, 0 = no growth, -100 = all killed)
Conditions in all cases: 10 µM unless noted
SK-MEL-2 melanoma = tested on: SK-MEL-2 melanoma
EKVX NSCLC = tested on: EKVX NSCLC
SN12C renal = tested on: SN12C renal
UO-31 renal = tested on: UO-31 renal
TK-10 renal = tested on: TK-10 renal
ACHN renal = tested on: ACHN renal
CAKI-1 renal = tested on: CAKI-1 renal
CCRF-CEM leukemia = tested on: CCRF-CEM leukemia
MOLT-4 leukemia = tested on: MOLT-4 leukemia
SR leukemia = tested on: SR leukemia
RPMI-8226 leukemia = tested on: RPMI-8226 leukemia
OVCAR-8 ovarian = tested on: OVCAR-8 ovarian
OVCAR-5 ovarian = tested on: OVCAR-5 ovarian
OVCAR-4 ovarian = tested on: OVCAR-4 ovarian
SK-OV-3 ovarian = tested on: SK-OV-3 ovarian
IGROV1 ovarian = tested on: IGROV1 ovarian
HS 578T breast = tested on: HS 578T breast
OVCAR-3 ovarian = tested on: OVCAR-3 ovarian
NCI/ADR-RES ovarian = tested on: NCI/ADR-RES ovarian
A498 renal = tested on: A498 renal

| SMILES | growth (SK-MEL-2 melanoma) | growth (EKVX NSCLC) | growth (SN12C renal) | growth (UO-31 renal) | growth (TK-10 renal) | growth (ACHN renal) | growth (CAKI-1 renal) | growth (CCRF-CEM leukemia) | growth (MOLT-4 leukemia) | growth (SR leukemia) | growth (RPMI-8226 leukemia) | growth (OVCAR-8 ovarian) | growth (OVCAR-5 ovarian) | growth (OVCAR-4 ovarian) | growth (SK-OV-3 ovarian) | growth (IGROV1 ovarian) | growth (HS 578T breast) | growth (OVCAR-3 ovarian) | growth (NCI/ADR-RES ovarian) | growth (A498 renal) |
| --- | --- | --- | --- | --- | --- | --- | --- | --- | --- | --- | --- | --- | --- | --- | --- | --- | --- | --- | --- | --- |
| COC(=O)c1[nH]nc2c1C1(C(=O)N(C)c3ccccc31)C(C#N)=C(N)O2 (stereo not given) | 105% | 99.3% | 97.9% | 79.7% | 102% | 97.9% | 91.1% | 109% | 112% | 113% | 104% | 102% | 103% | 97.7% | 98.3% | 105% | 99.7% | – | – | – |
| COc1ccc(Cn2cc3c(c2-c2cc(OC)c(OC)c(OC)c2)CCc2c(CN4CCOCC4)noc2-3)cc1 | 62.4% | 43.4% | 31.6% | 39.5% | 90.1% | 43.4% | 44.6% | 16.3% | 22.7% | 23.8% | 28.3% | – | 32.1% | 52.8% | 54.2% | 28.3% | – | 2.5% (active) | 8.51% (active) | – |
| CC1(C)NCCC[C@]2(C)[C@H]3C/C(=N\O)C4[C@@H]5C[C@@](C)(CO)CC[C@]5(C)CC[C@@]4(C)[C@]3(C)CC[C@@H]12 (stereo not given in full) | 101% | 108% | 94.1% | 90.2% | 107% | 101% | 85.8% | 91.9% | 80.5% | 81.2% | 111% | 98.4% | 104% | 99.4% | 107% | 96.5% | 98.6% | 109% | 98.1% | – |
| Cc1ccc2c(c1)Oc1nc(N)c(C#N)c(N)c1C2Sc1ccc(F)cc1 (stereo not given) | -75.2% (active) | -98.9% (active) | -98.4% (active) | -98.2% (active) | -98.8% (active) | -100% (active) | -99.8% (active) | -21.1% (active) | -16.6% (active) | -15.6% (active) | -24.1% (active) | -99.4% (active) | -93.5% (active) | -99.3% (active) | -94.5% (active) | -91.3% (active) | -38.1% (active) | -88.1% (active) | -89.4% (active) | – |
| O=C(O)c1cn(C2CC2)c2cc(N3CCN(C(=O)CN4C(=O)CSC4=O)CC3)c(F)cc2c1=O | 113% | 74.4% | 91.7% | 56.4% | 73.5% | 93.7% | 76.2% | – | 109% | 99.3% | 126% | 105% | 99% | 86.4% | 113% | 82.6% | 97.7% | 108% | 108% | – |
| O=C(Nc1nc2ccc([N+](=O)[O-])cc2s1)Nc1ccccc1Cl | 9.56% (active) | 33.6% | 10.4% | 31.8% | 40.1% | 42.7% | 21.8% | 28.9% | 21.8% | 18.1% | – | 12.8% | 81.8% | 14% | 22.8% | – | 46.9% | 16.8% | 47.1% | – |
| COc1cc(-c2nn(C(C)(C)C)cc2-c2ccnc(NCCCNS(=O)(=O)c3ccc(C)cc3)n2)ccc1Cl | 87.4% | 46.1% | 60.8% | 44% | 65.2% | 89.6% | 27.4% | – | 44.8% | 51.3% | 88.9% | 89.8% | 88.1% | 56.3% | 106% | 62.8% | 76.6% | – | 89.8% | – |
| COc1cc(-c2nn(C(C)(C)C)cc2-c2ccnc(NCCCNS(=O)(=O)c3ccc(F)cc3)n2)ccc1Cl | 86.9% | 39% | 52.5% | 42.3% | 68.8% | 83.6% | 25% | – | 49.5% | 48.8% | 75.1% | 89.2% | 82.3% | 54.2% | 104% | 61.6% | 81% | – | 79.9% | – |
| O=C(NNc1nc2cc(F)ccc2n2c(CN3CCCC3)ccc12)c1cnccn1 | 46% | 7.62% (active) | 21% | 18.7% | 40.2% | 13.3% | – | 6.67% (active) | 1.81% (active) | 4.32% (active) | 20.6% | 13.9% | 33.5% | 14.1% | 16.8% | 13.8% | – | 4.58% (active) | 0.656% (active) | -1.87% (active) |
| CCC1=Cc2cc(OC)ccc2OC12C=Cc1cc(OC)ccc1O2 (stereo not given) | 52.5% | 46.2% | 34.8% | 53% | 100% | 45% | – | 10.9% | 11% | 15.8% | 19.5% | 41.3% | 29.3% | 56.8% | 24% | 30.1% | 15.3% | 16% | 11.7% | – |
| O=C(O)c1ccc(-n2cc(CNc3cc(F)c(F)c(F)c3)c(-c3cccc(F)c3)n2)cc1 | 79.6% | 65.5% | 91.3% | 77% | 128% | 77.4% | – | 92.3% | 79.8% | 80.4% | 86.7% | 82.8% | 107% | 95.5% | 113% | 98.8% | 102% | 96.1% | 90.8% | – |
| COc1ccc2c(c1)c(CC(=O)[Se]CC(=O)O)c(C)n2C(=O)c1ccc(Cl)cc1 | 102% | 103% | 58.5% | 94.4% | 104% | 103% | – | 94.6% | 99.8% | 101% | 98.4% | 101% | 104% | 103% | 116% | 74.5% | 85.8% | 113% | 103% | 69.3% |
| NC(N)=Nc1ccc(Oc2cccc(NC(N)=Nc3ccc(Cl)c(C(F)(F)F)c3)c2)cn1 | 59.5% | 65.5% | 25.2% | 78.9% | 69.3% | 88.3% | – | 23.9% | 23.6% | -16.4% (active) | 27.9% | 53.5% | 41.8% | 52.7% | 48.3% | -19.7% (active) | 33.2% | 3.55% (active) | 95.4% | 36.7% |
| O=C(NNc1nc2cc(F)ccc2n2c(CN3CCC(O)C3)ccc12)c1cnccn1 (stereo not given) | 20% | 10.1% | 24.3% | 11% | 20.5% | 14.3% | – | 10.3% | 3.23% (active) | 6.32% (active) | 27.4% | 13.8% | 41.4% | 18.9% | 8.37% (active) | 18.2% | – | 34.9% | 2.49% (active) | 26.2% |
| N#Cc1cccc(CN2CCC3=C(C2)C(=O)N(Cc2ccc(Cl)cc2)C2=NCCCN23)c1 | 26.4% | 29% | 22.1% | 37.4% | 60.4% | 38.4% | – | – | 48.3% | 27.6% | 18.7% | 21.5% | 38.7% | 20.8% | 35.9% | 48.2% | 50.5% | 23.3% | 13.4% | 15.4% |
| CC(=O)c1cc(C(=O)c2ccc(Br)cc2)n2cc(C)cc(C)c12 | 102% | 71.7% | 90.8% | 84.8% | 103% | 98.9% | – | 97% | 87% | 77.1% | 62.9% | 98.9% | 89.8% | 93.4% | 94.9% | 85.6% | 95.9% | 112% | 86.3% | – |
| O=C(NNc1nc2cc(F)ccc2n2c(CN3CC4CNCC4C3)ccc12)c1cnccn1 (stereo not given) | 30.9% | 25.9% | 27.5% | 19.7% | 22.4% | 17.4% | – | 12.1% | 5.6% (active) | 12.9% | 46.7% | 14.3% | 43.1% | 23.8% | 23.4% | 24.2% | 72.5% | 36.9% | 84.8% | – |

Reference: PubChem BioAssay (NCI)
